Values without a mark were called inactive. Inconclusive results are not listed. Calls of active or inactive are those of the source. Unless noted, calls follow the shape of the dose curve; as a rule, active = well fitted curve in either direction with a large enough effect (not every such curve was filed as active); inconclusive = small, poorly fitted or top-dose-only effect, or another doubt; inactive = flat fitted curve, though single readings scatter. Where only a bound is given, the exact number is not on record here.

Our source for the Potency and activity change, negative = inhibition values is PubChem BioAssay (NCATS).

Lysosomal acid glucosylceramidase (Homo sapiens), sequence (P04062 whole entry, looked up): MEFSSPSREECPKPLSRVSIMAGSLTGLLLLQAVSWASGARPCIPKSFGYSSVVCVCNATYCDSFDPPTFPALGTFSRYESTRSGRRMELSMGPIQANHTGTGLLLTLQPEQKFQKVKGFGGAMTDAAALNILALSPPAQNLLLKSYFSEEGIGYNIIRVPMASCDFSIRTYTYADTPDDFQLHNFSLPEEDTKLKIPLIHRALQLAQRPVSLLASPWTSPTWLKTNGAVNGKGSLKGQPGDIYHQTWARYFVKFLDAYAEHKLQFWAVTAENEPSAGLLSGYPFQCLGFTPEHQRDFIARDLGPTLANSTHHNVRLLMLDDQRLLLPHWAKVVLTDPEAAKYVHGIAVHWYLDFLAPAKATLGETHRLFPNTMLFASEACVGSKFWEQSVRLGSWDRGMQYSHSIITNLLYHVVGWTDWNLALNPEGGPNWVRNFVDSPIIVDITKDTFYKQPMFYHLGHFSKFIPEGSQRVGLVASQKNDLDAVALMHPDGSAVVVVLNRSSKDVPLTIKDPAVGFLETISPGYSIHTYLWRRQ

The first test concerns the target Lysosomal acid glucosylceramidase (Homo sapiens) (UniProt P04062). Kind of test: Glucocerebrosidase-p2 (AID 348; in the data active = potency below about 10 µM; also: potency is read from the fitted curve at half-maximal effect). The following applies: purified GBA, blue fluorogenic substrate, 40 min. In outline:
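Normal human glucocerebrosidase (0.2 nM) with blue fluorogenic substrate (80 uM final) in citrate/phosphate pH 5.9 with 10mM sodium taurocholate, 0.01% tween-20; 40 min RT, NaOH/glycine stop; fluorescence Ex 365/Em 440; AC50 from a titration from 0.6 nM upwards.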
`Cc1nc2cnc(N3CCOCC3)nc2n(C[C@H]2CCCO2)c1=O`: the Potency is over 11.4 µM.
`CN(C)Cc1ccccc1-c1nc(NCc2cccs2)c2ccccc2n1`: the Potency was over 11.4 µM.
Still for that read-out and setting: with `CN(C)c1ncc2nc(-c3ccccc3)c(=O)n(-c3ccccc3)c2n1` the figure was over 11.4 µM; with `N#Cc1cccc(-c2nc3cnc(N4CCOCC4)nc3n(C[C@H]3CCCO3)c2=O)c1`, over 11.4 µM; with `COc1ccc(-c2nc3cnc(Nc4cccc(OC)c4)nc3n(C3CC3)c2=O)cc1`, over 11.4 µM.
Regarding `CN(C)c1ncc2nc(-c3cn(C)c4ccccc34)c(=O)n(C[C@H]3CCCO3)c2n1`, the Potency was over 11.4 µM.
Turning to `CN(C)c1ncc2nc(-c3ccc(F)cc3)c(=O)n(C[C@H]3CCCO3)c2n1`, the Potency is over 11.4 µM.
As to `CN(C)c1ccc(-c2cc(Nc3ccc(F)cc3)ncn2)cc1`, the Potency is over 11.4 µM.
In the case of `COc1ncc2nc(C)c(=O)n(C3CC3)c2n1`, the Potency is over 11.4 µM.
Regarding `CN(C)Cc1ccccc1-c1cc(N(C)Cc2ccco2)ncn1`, the Potency is over 11.4 µM.
Regarding `CN(Cc1ccco1)c1ncncc1-c1ccccc1Cl`, the Potency was over 11.4 µM.
With `CN1CCN(c2ncc3ncc(=O)n(C[C@H]4CCCO4)c3n2)CC1`, the Potency was over 11.4 µM.
For the compound `CN1CCN(c2ncc3nc(-c4cc(F)cc(F)c4)c(=O)n(C4CC4)c3n2)CC1`, the Potency is over 11.4 µM.
For the compound `COCCn1c(=O)c(C)nc2cnc(Oc3ccc(OC)cc3)nc21`, the Potency is over 11.4 µM.
For the compound `CN(Cc1ccco1)c1ncncc1-c1ccoc1`, the Potency is over 11.4 µM.
As for `CCNc1ncc2nc(-c3cn(C)c4ccccc34)c(=O)n(Cc3cccc(OC)c3)c2n1`, the Potency was over 11.4 µM.
On to `c1ccc(Nc2cc(-c3ccoc3)ncn2)cc1`, for which the Potency was over 11.4 µM.
`Cn1c(=O)c(-c2cccs2)nc2cnc(OCc3ccccc3)nc21`: the Potency was over 11.4 µM.
`FC(F)(F)c1ccccc1-c1cc(NCc2ccccc2)ncn1`: the Potency is over 11.4 µM.
Still for that read-out and setting: with `Cc1nc2cnc(N(C)C)nc2n(C[C@H]2CCCO2)c1=O` the figure was over 11.4 µM; with `O=c1c(CCc2ccccc2)nc2cnc(N3CCOCC3)nc2n1Cc1cccs1`, over 11.4 µM; with `Cn1c(=O)c(-c2cc(F)cc(F)c2)nc2cnc(N3CCOCC3)nc21`, over 11.4 µM.
Regarding `O=c1cnc2cnc(N3CCOCC3)nc2n1CCc1ccccc1`, the Potency is over 11.4 µM.
`Cc1ccccc1-c1cc(N(C)C)ncn1`: the Potency is over 11.4 µM.
For the compound `CCNc1ncc2ncc(=O)n(C3CC3)c2n1`, the Potency is over 11.4 µM.
For `COCCn1c(=O)c(-c2cc(F)cc(F)c2)nc2cnc(N3CCOCC3)nc21`, the Potency was over 11.4 µM.
For the compound `O=c1c(-c2ccc(F)cc2)nc2cnc(N3CCNCC3)nc2n1Cc1ccc(F)cc1`, the Potency is over 11.4 µM.
With `COc1ncc2nc(-c3ccc(F)cc3)c(=O)n(C3CC3)c2n1`, the Potency was over 11.4 µM.
As for `COc1ccc(-n2c(=O)c(-c3cccs3)nc3cnc(N(C)C)nc32)cc1`, the Potency was over 11.4 µM.
On the same count and under the same terms, the value for `Fc1ccc(Nc2ncncc2-c2ccccc2C(F)(F)F)cc1` was over 11.4 µM; that for `CN(C)c1ncnc2ccc(-c3cccnc3)cc12` was over 11.4 µM; that for `Cc1noc(C)c1-c1ccc2ncnc(N(C)C)c2c1` was over 11.4 µM.
For the compound `Cn1c(=O)c(-c2ccc(Cl)cc2)nc2cnc(Nc3ccccc3)nc21`, the Potency is over 11.4 µM.
On to `CN1CCN(c2ncc3nc(-c4ccc(Cl)cc4)c(=O)n(Cc4cccs4)c3n2)CC1`, for which the Potency was over 11.4 µM.
Still for that read-out and setting: the value for `CN1CCN(c2cc(-c3ccoc3)ncn2)CC1` was over 11.4 µM.
Regarding `COCCNc1nc(-c2ccccc2OC)nc2ccccc12`, the Potency is over 2.29 µM.
On to `CN(Cc1ccco1)c1ncncc1-c1cccc(C#N)c1`, for which the Potency is over 11.4 µM.
For `Cc1nc2cnc(N3CCN(C)CC3)nc2n(CCC#N)c1=O`, the Potency is over 11.4 µM.
`COc1ccc(Oc2ncc3nc(C)c(=O)n(Cc4cccc(OC)c4)c3n2)cc1`: the Potency was over 11.4 µM.
Regarding `COCCn1c(=O)c(-c2ccc(Cl)cc2)nc2cnc(Oc3cccc(Cl)c3)nc21`, the Potency is over 11.4 µM.

Tested on in another test: not listed separately
Nature of the test: AP1 Signaling Pathway (AID 357).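 Also: ME-180 reporter cells stimulated with EGF at its EC50 level; % is scaled to controls: 0 for no effect and ±100 for the full control effect.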 The note with it: ME-180 (cervical carcinoma) AP-1-bla reporter, EGF-induced, beta-lactamase ratio, 5 h; at 7.69 µM (top of the series) unless noted. Summed up:
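Titration-series screen for positive or negative modulators of EC50 EGF-induced signaling in ME-180 cells carrying an AP-1-driven beta-lactamase reporter. After 5 hours at 37 degrees Celsius, CCF4 460nm/530nm emission ratio gave %Activity; AC50 values derived.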
For the compound `Cc1nc2cnc(N3CCOCC3)nc2n(C[C@H]2CCCO2)c1=O`, the activity change, negative = inhibition was -13.4%.
Turning to `CN(C)Cc1ccccc1-c1nc(NCc2cccs2)c2ccccc2n1`, the activity change, negative = inhibition was 25.7%.
As to `CN(C)c1ncc2nc(-c3ccccc3)c(=O)n(-c3ccccc3)c2n1`, the activity change, negative = inhibition was 15.6%.
`N#Cc1cccc(-c2nc3cnc(N4CCOCC4)nc3n(C[C@H]3CCCO3)c2=O)c1`: the activity change, negative = inhibition is -1.16%.
Consider `COc1ccc(-c2nc3cnc(Nc4cccc(OC)c4)nc3n(C3CC3)c2=O)cc1`, for which the activity change, negative = inhibition was -4.98%.
Regarding `CN(C)c1ncc2nc(-c3cn(C)c4ccccc34)c(=O)n(C[C@H]3CCCO3)c2n1`, the activity change, negative = inhibition was -23.8%.
As for `CN(C)c1ncc2nc(-c3ccc(F)cc3)c(=O)n(C[C@H]3CCCO3)c2n1`, the activity change, negative = inhibition is 26.6%.
As to `CN(C)c1ccc(-c2cc(Nc3ccc(F)cc3)ncn2)cc1`, the activity change, negative = inhibition was -18.2%.
Same read-out and setting: with `COc1ncc2nc(C)c(=O)n(C3CC3)c2n1` the figure was -5.11%; with `CN(C)Cc1ccccc1-c1cc(N(C)Cc2ccco2)ncn1`, 4.53%; with `CN(Cc1ccco1)c1ncncc1-c1ccccc1Cl`, 23.7%.
As for `CN1CCN(c2ncc3ncc(=O)n(C[C@H]4CCCO4)c3n2)CC1`, the activity change, negative = inhibition was -9.63%.
`CN1CCN(c2ncc3nc(-c4cc(F)cc(F)c4)c(=O)n(C4CC4)c3n2)CC1`: the activity change, negative = inhibition was -8.53%.
For `COCCn1c(=O)c(C)nc2cnc(Oc3ccc(OC)cc3)nc21`, the activity change, negative = inhibition is -18.9%.
Regarding `CN(Cc1ccco1)c1ncncc1-c1ccoc1`, the activity change, negative = inhibition is -12.2%.
On the same count and under the same terms, with `CCNc1ncc2nc(-c3cn(C)c4ccccc34)c(=O)n(Cc3cccc(OC)c3)c2n1` the figure was 0.603%.
Take `c1ccc(Nc2cc(-c3ccoc3)ncn2)cc1`: the activity change, negative = inhibition is -8.62%.
With `Cn1c(=O)c(-c2cccs2)nc2cnc(OCc3ccccc3)nc21`, the activity change, negative = inhibition is 16%.
Same read-out and setting: the value for `FC(F)(F)c1ccccc1-c1cc(NCc2ccccc2)ncn1` was -15.2%; that for `Cc1nc2cnc(N(C)C)nc2n(C[C@H]2CCCO2)c1=O` was -5.35%.
Regarding `O=c1c(CCc2ccccc2)nc2cnc(N3CCOCC3)nc2n1Cc1cccs1`, the activity change, negative = inhibition was -2.34%.
Take `Cn1c(=O)c(-c2cc(F)cc(F)c2)nc2cnc(N3CCOCC3)nc21`: the activity change, negative = inhibition is -11%.
Same read-out and setting: the value for `O=c1cnc2cnc(N3CCOCC3)nc2n1CCc1ccccc1` was -4.12%; that for `Cc1ccccc1-c1cc(N(C)C)ncn1` was -2.87%; that for `CCNc1ncc2ncc(=O)n(C3CC3)c2n1` was -20.4%.
Turning to `COCCn1c(=O)c(-c2cc(F)cc(F)c2)nc2cnc(N3CCOCC3)nc21`, the activity change, negative = inhibition is 11.2%.
Turning to `O=c1c(-c2ccc(F)cc2)nc2cnc(N3CCNCC3)nc2n1Cc1ccc(F)cc1`, the activity change, negative = inhibition was 115% [activator] (active).
On to `COc1ncc2nc(-c3ccc(F)cc3)c(=O)n(C3CC3)c2n1`, for which the activity change, negative = inhibition is -9.24%.
As to `COc1ccc(-n2c(=O)c(-c3cccs3)nc3cnc(N(C)C)nc32)cc1`, the activity change, negative = inhibition is -10.2%.
With `Fc1ccc(Nc2ncncc2-c2ccccc2C(F)(F)F)cc1`, the activity change, negative = inhibition is -13.5%.
The same measure, in the same setting: the value for `CN(C)c1ncnc2ccc(-c3cccnc3)cc12` was -15%; that for `Cc1noc(C)c1-c1ccc2ncnc(N(C)C)c2c1` was -2.75%.
Take `Cn1c(=O)c(-c2ccc(Cl)cc2)nc2cnc(Nc3ccccc3)nc21`: the activity change, negative = inhibition was -22.9%.
In the case of `CN1CCN(c2ncc3nc(-c4ccc(Cl)cc4)c(=O)n(Cc4cccs4)c3n2)CC1`, the activity change, negative = inhibition is 140% [activator] (active).
On to `CN1CCN(c2cc(-c3ccoc3)ncn2)CC1`, for which the activity change, negative = inhibition is -1.21%.
On to `COCCNc1nc(-c2ccccc2OC)nc2ccccc12`, for which the activity change, negative = inhibition was 12.5%.
For `CN(Cc1ccco1)c1ncncc1-c1cccc(C#N)c1`, the activity change, negative = inhibition is 21.3%.
Still for that read-out and setting: the value for `Cc1nc2cnc(N3CCN(C)CC3)nc2n(CCC#N)c1=O` was 9.68%; that for `COc1ccc(Oc2ncc3nc(C)c(=O)n(Cc4cccc(OC)c4)c3n2)cc1` was -16%.
Same read-out and setting: the value for `COCCn1c(=O)c(-c2ccc(Cl)cc2)nc2cnc(Oc3cccc(Cl)c3)nc21` was 13.2%.
